Hits are enriched below; roughly 4% of the tested compounds scored in any of these assays.
TWEAK-Fn14 inh – inhibitors of TWEAK-Fn14 signaling, primary screen, luciferase reporter cells, uHTS; TWEAK-stimulated Fn14 reporter cells, luciferase luminescence, 8 h; inhibition, % at 10 µM; hit rate 2% among 360,000; in the data active means inhibition above about 50%
TROY NFkB inh – inhibitors of TROY-driven NF-kB signaling, primary screen, Q293 LMP1-TROYcd cells, NF-kB luciferase, uHTS; Q293 LMP1-TROYcd NF-kB luciferase reporter, 4 h; inhibition, % at 10 µM; hit rate 0.98% among 360,000;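 active means compounds whose plate-normalised and pattern-corrected inhibition of the luciferase reporter signal at the single screening dose is 50% or more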
KKLEB cytotox – cytotoxicity in KKLEB CF airway cells, primary screen, cytotoxicity control for CF NF-kB inhibitor project, cell-based, uHTS, fluorescence assay plates. hit rate 0.36% among 360,000. KKLEB CF airway cells viability, ATPlite luminescence, overnight; stronger effect = lower value; cells stimulated with P. aeruginosa culture filtrate. AID 602141, 2011. activity change (cytotoxicity), % at 5 µM;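 active means corrected activity change at or below -50% at 5 µM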
CF NFkB block – inhibitors of PAF-induced NF-kB signaling, primary screen, cell-based, GFP fluorescence, uHTS; KKLEB NF-kB-GFP reporter, GFP fluorescence overnight; inhibition, % at 5 µM; AID 588850, 2011; hit rate 0.86% among 360,000;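 active means at least 50% inhibition at 5 µM, scaled per plate between neutral and stimulator controls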;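 further: PAF is a Pseudomonas aeruginosa culture filtrate used as stimulus; plate controls were PAF-stimulated DMSO wells for no effect and unstimulated DMSO wells for full effect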
HIF-2a inh – HIF-2a reporter inhibitors, primary screen, luminescence, 786-0 RCC cells | 786-0 RCC cells HIF-2a reporter, luciferase luminescence, overnight | AID 624352, 2012 | inhibition, % at 18.8 µM | hit rate 0.72% among 360,000;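 active means inhibition of the luminescence signal of 40% or more relative to plate controls, in a single-dose primary screen at 18.75 µM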
Peg3 promoter – Peg3 promoter-driven luciferase inhibitors, primary screen, cell-based, HeLa, luciferase luminescence. HeLa PEG-Prom luciferase reporter, overnight. inhibition, % at 20 µM. hit rate 1.7% among 360,000. AID 588405, 2011;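 active means inhibition of at least 50% at 20 µM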
Active calls of the source: *.

SMILES	TWEAK-Fn14 inh	TROY NFkB inh	KKLEB cytotox	CF NFkB block	HIF-2a inh	Peg3 promoter
Cc1c(Br)c(=O)oc2c(C)c(O)ccc12	46	54*	13	-6	-3	-13
O=C1C(C=Nc2ccc(F)cc2)=C(O)c2ccccc21	80*	35	-9	-15	-215	-5
Fc1cccc(NCCc2c[nH]c3ccccc23)n1	-24	-68	8	-14	-186	-179
Cc1c(CN(C)C)c2c(n1Cc1ccccc1)C(=O)c1ccc(Br)cc1-2	-9	-3	-25	7	-6	67*
O=C(CSc1nccc(=O)[nH]1)Nc1cc(C(F)(F)F)ccc1N1CCOCC1	20	0	-4	3	9	15
CCCC(=O)NC(c1ccc(OC)cc1)c1c(O)ccc2ccccc12 (stereo not drawn)	22	4	-17	30	27	35
CCc1nnc(NS(=O)(=O)c2ccc(N/C=C/C(=O)c3ccc(C)cc3)cc2)s1	2	-4	3	1	-24	-31
COc1cc2c(cc1OC)CN(C(=O)c1cc(Cl)nc(Cl)c1)CC2	-9	-4	-7	10	12	16
O=C1NC(c2ccc(Cl)cc2Cl)Oc2ccccc21 (stereo not drawn)	-11	-14	4	3	19	2
Cc1cccc(C)c1NC(=O)c1cccc2c1C(=O)N(C1CCCCC1)C2	-11	3	-10	-12	10	30
FC(F)(F)c1cc(CCN2C(=S)NC[C@@H]2Cc2ccccc2)cc(C(F)(F)F)c1	9	13	-38	15	-1	0
O=C(Nc1nc2cc3c(cc2s1)OCCO3)c1cccs1	89*	61*	-14	-39	-47	-27
O=C(COc1ccccc1)OCC(=O)N1CCCc2ccccc21	0	60*	4	-31	11	16
CCOc1ccc(S(=O)(=O)N2CCCCC2)cc1NC(=O)Cc1ccccc1	30	51*	3	13	-8	7
O=C(Nc1ccc(CN2CCOCC2)cc1)c1cccs1	6	-44	-7	-15	-201	-156
COc1ccc(C2(c3ccc(OC)cc3)NC(=O)N(CC(=O)Nc3ccccc3C(F)(F)F)C2=O)cc1	4	-7	6	-1	14	7
Cc1cccc(NS(=O)(=O)c2ccc(C)c(C(=O)N3CCN(C(=O)c4ccco4)CC3)c2)c1	-5	2	-9	14	1	6
CC(=O)c1c(C)[nH]c(C(=O)OCC(=O)Nc2cccc(S(=O)(=O)N3CCCC3)c2)c1C	65*	20	22	-29	-46	-9
CCCc1nc2c(s1)CCc1onc(-c3ccc(OC)cc3)c1-2	-3	0	-7	-22	-7	0
CN(C)CCCN(C(=O)CCc1ccccc1)c1nc2ccc(F)cc2s1	-4	-12	5	3	-3	-2
CN(CC(=O)NNC(=O)CCNS(=O)(=O)c1ccccc1)S(=O)(=O)c1ccc(Cl)cc1	18	-23	4	-1	12	2
COc1cc(/C=N/NC(=O)c2cc(-c3ccc4c(c3)OCO4)n[nH]2)ccc1O	51*	-15	5	-43	-11	-46
CN(C)c1ccc(/C=C/C(=O)c2ccc(O)cc2)cc1	-16	-37	-12	-28	-158	-245
Cc1cccc(C)c1OCC(O)CN1CCC(CN2C(=O)c3cccc4cccc(c34)C2=O)CC1 (stereo not drawn)	62*	22	-13	-11	29	55*
COc1ccc(C=NNc2nc3ccccc3s2)cc1	78*	57*	-17	-2	-4	-66
SMILES	TWEAK-Fn14 inh	TROY NFkB inh	KKLEB cytotox	CF NFkB block	HIF-2a inh	Peg3 promoter
CN1/C(=C\C(=S)NC(=O)c2cccc(Br)c2)C(C)(C)c2ccccc21	72*	37	-5	-9	20	7
CCN(CC)S(=O)(=O)c1cccc(NC(=O)c2ccc(-n3nc(C)cc3C)cc2)c1	60*	48	22	-27	1	19
CCCC(=O)NC1=C(Cl)C(=O)c2ccccc2C1=O	15	20	16	17	95*	98*
c1coc(C2=NC(c3ccco3)C(c3ccco3)N2)c1 (stereo not drawn)	64*	9	4	-12	-128	-68
COc1ccccc1-n1cnc2cc(NCc3ccccn3)ccc21	52*	56*	-7	9	-122	-49
CC(Nc1nc(N2CCNCC2)nc2ccccc12)c1ccccc1 (stereo not drawn)	-141	10	-7	-3	30	102*
O=C(Cn1ccc2ccccc2c1=O)Nc1ccc2c(c1)OCO2	8	4	7	6	2	-2
Cc1ccnc(NC(=O)c2ccc(OCC3CCCO3)cc2)c1 (stereo not drawn)	83*	57*	-45	3	30	33
CCOC(=O)c1ccc(NC(=O)c2nc[nH]c2C(=O)NCCNC(=O)c2[nH]cnc2C(=O)Nc2ccc(C(=O)OCC)cc2)cc1	6	3	-50*	76*	-14	91*
CC(=NNC(=S)N(Cc1ccccn1)Cc1ccccn1)c1cnccn1	-9	5	-2	-52	-72	54*
NC1=NC(=O)C(CC(=O)Nc2ccc3c(c2)OCO3)S1 (stereo not drawn)	3	-10	8	-18	17	9
Cc1ccc(S(=O)(=O)N2CCN(CC(=O)N/N=C\c3ccc(Cl)c([N+](=O)[O-])c3)CC2)cc1	-11	-7	-2	-11	25	69*
COc1ccc(-c2sc3cc4c(cc3c2C#Cc2cncn2C)OCO4)cc1	-18	-11	-3	-58	-21	26
Cc1ccc(S(=O)(=O)N(C)C)cc1NC(=O)COc1ccccc1C(=O)Nc1ccccc1	20	8	-17	15	13	60*
CC(=O)Oc1ccc(N(C(C)=O)S(=O)(=O)c2ccc(C)cc2C)c2ccccc12	3	17	-7	42	21	-1
O=C(CCCN1C(=O)S/C(=C\C=C\c2ccccc2)C1=O)Nc1ccc(C(=O)O)cc1	-17	-25	5	-7	-145	-58
CC(=O)NS(=O)(=O)c1ccc(NC(=O)c2cccc(OCc3c(C)noc3C)c2)cc1	-11	-4	-1	2	5	5
O=C1/C(=C\c2cccnc2)SC(=S)N1C1CCS(=O)(=O)C1 (stereo not drawn)	71*	13	-6	66*	28	39
FC(F)(F)c1nc(-c2ccncc2)ncc1-c1nnnn1-c1ccccc1	5	-7	-17	8	16	17
Cc1cccc(N2CCN(C(=O)c3ccc4nc(-c5ccco5)c(-c5ccco5)nc4c3)CC2C)c1 (stereo not drawn)	22	0	15	6	15	63*
Cc1ccc(S(=O)(=O)N2CCN(C(=O)COC(=O)/C=C/c3cccc([N+](=O)[O-])c3)CC2)c(C)c1	-17	16	11	-27	8	11
Cc1ccc(-c2cc(C(=O)N3N=C(C(F)F)CC3(O)C(F)F)c3ccccc3n2)cc1C (stereo not drawn)	20	7	-50*	52*	-290	-42

From PubChem BioAssay
